# Measurements: PubChem BioAssay (NCI)
# Compounds without any hit were thinned out: in the full panel of roughly 83,000, 20% have a hit.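 Negative percent growth values reflect cell death: -40 means 40% of the cells present at the start died, and -100 means all died.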 A number with no mark means an inactive call. Active and inactive are the calls of the source. Rule for the calls: active = growth percent below 10; inactive = the rest.
# Legend:
# Assay in all cases: NCI-60 one-dose screen, 48 h (100 = growth as untreated, 0 = no growth, -100 = all killed)
# Conditions in all cases: 10 µM unless noted
# SR leukemia = system: SR leukemia
# RPMI-8226 leukemia = system: RPMI-8226 leukemia
# OVCAR-8 ovarian = system: OVCAR-8 ovarian
# OVCAR-5 ovarian = system: OVCAR-5 ovarian
# OVCAR-4 ovarian = system: OVCAR-4 ovarian
# SK-OV-3 ovarian = system: SK-OV-3 ovarian
# IGROV1 ovarian = system: IGROV1 ovarian
# OVCAR-3 ovarian = system: OVCAR-3 ovarian
# HS 578T breast = system: HS 578T breast
# NCI/ADR-RES ovarian = system: NCI/ADR-RES ovarian
# T-47D breast = system: T-47D breast
# BT-549 breast = system: BT-549 breast
# MDA-MB-435 melanoma = system: MDA-MB-435 melanoma
# SW-620 colon = system: SW-620 colon
# MCF7 breast = system: MCF7 breast
# HCT-116 colon = system: HCT-116 colon
# HCC-2998 colon = system: HCC-2998 colon
# KM12 colon = system: KM12 colon
SMILES,growth (SR leukemia),growth (RPMI-8226 leukemia),growth (OVCAR-8 ovarian),growth (OVCAR-5 ovarian),growth (OVCAR-4 ovarian),growth (SK-OV-3 ovarian),growth (IGROV1 ovarian),growth (OVCAR-3 ovarian),growth (HS 578T breast),growth (NCI/ADR-RES ovarian),growth (T-47D breast),growth (BT-549 breast),growth (MDA-MB-435 melanoma),growth (SW-620 colon),growth (MCF7 breast),growth (HCT-116 colon),growth (HCC-2998 colon),growth (KM12 colon)
C#C[C@]1(O)CC[C@H]2[C@@H]3CC=C4c5sc(-c6ccc(C)cc6)nc5CC[C@]4(C)[C@H]3CC[C@@]21C,0.0897% (active),-27.4% (active),58.4%,93.5%,65.3%,-7.23% (active),49.3%,62%,-26.9% (active),56.6%,50.4%,47.8%,-46.4% (active),-37.5% (active),1.73% (active),29.4%,62.6%,12.7%
CCc1nn2c(C)cc(C)nc2c1Cc1ccc(/C=C/CN2CCN(CCOCCOCCN3CCN(C/C=C/c4ccc(Cc5c(CC)nn6c(C)cc(C)nc56)cc4)CC3)CC2)cc1,-30.9% (active),-41.9% (active),19.1%,28.2%,25.9%,85.2%,4.6% (active),-60.4% (active),-39.4% (active),23.2%,-36.4% (active),79.7%,-78.3% (active),-50.4% (active),-85.8% (active),-84.1% (active),-61.9% (active),35.2%
O=C(NNc1nc2cc(F)c(F)cc2n2cccc12)c1cnccn1,15.3%,30.5%,16.6%,41.2%,20.3%,30.5%,19.5%,35.6%,75.5%,2.66% (active),13.6%,43.7%,37.1%,27.4%,14%,17.5%,40.9%,22.3%
CS(=O)(=O)Nc1cc(-c2ccc3ncc(C#N)c(NCc4ccccc4)c3c2)cnc1Cl,-18.9% (active),-35.3% (active),7.32% (active),3.75% (active),-6.69% (active),-15% (active),-17.4% (active),-5.17% (active),-21.2% (active),24.5%,0.176% (active),,-6.33% (active),4.13% (active),6.39% (active),4.12% (active),4.93% (active),8.53% (active)
O=C(NNc1nc2cc(F)cc(F)c2n2cccc12)c1cnccn1,8.81% (active),18.3%,12.7%,33.1%,16.2%,4.18% (active),15%,30.2%,64.4%,3.06% (active),10.3%,24.1%,31.3%,21.7%,3.97% (active),12.3%,49.9%,28.7%
CCCn1cnc2c(c1=N)C(c1ccc(F)cc1)c1sc3c(CC)cccc3c1O2 (stereo not drawn),1.23% (active),4.79% (active),26.2%,23.3%,26.6%,40.3%,10.2%,-10.2% (active),16.5%,-13.9% (active),72.7%,,-25.2% (active),17.7%,18.1%,7.53% (active),24.2%,10.7%
COc1cc(-c2nn(C(C)(C)C)cc2-c2ccnc(NCCCNS(=O)(=O)c3ccc(Cl)cc3)n2)ccc1Cl,37.7%,66.1%,73.3%,79.5%,39.2%,93.9%,50.8%,73.5%,70.5%,67%,64.2%,,72.2%,91.1%,52.2%,39%,108%,68.8%
Nc1nc(-c2cccc([N+](=O)[O-])c2)c(N=Nc2ccccc2)s1,56.1%,52.9%,58.2%,79.4%,59.2%,62.3%,82.5%,,70.4%,54.9%,40.5%,73.2%,64.9%,64.9%,51.9%,54.8%,71.6%,44%
Cc1ccc(N2C(=O)/C(=C/C=C/c3ccco3)SC2=S)cc1,56.6%,75.3%,99.2%,103%,92.4%,107%,103%,,96.2%,97.6%,71.6%,126%,90.6%,90.1%,66.4%,94.2%,101%,95.4%
COc1cc(OC)c(S(N)(=O)=O)cc1C(=O)/C=C/c1ccc(Cl)cc1,-19.5% (active),-5.04% (active),3% (active),17.2%,49.9%,33.6%,6.66% (active),,13.2%,20%,26.1%,1.01% (active),16.7%,-39.9% (active),5.69% (active),7.77% (active),1.39% (active),1.9% (active)
C[C@@H]1C[C@H]2C(=O)O[C@@H](C)C(NC(=O)[C@H](Cc3cc(F)cc(F)c3)NC(=O)Nc3ccc(C4CC4)cc3F)C(=O)N3CCC[C@H]3C(=O)N3CCCC[C@H]3C(=O)N[C@@H](CO)C(=O)N2C1 (stereo partly drawn),28.1%,14.9%,20.9%,29.9%,21.3%,21%,42.2%,,32.7%,36.1%,21.7%,27.6%,17.9%,35.8%,16.1%,10.6%,24%,38%
CCOc1cccc(-c2nc3sccn3c2-c2ccnc(S(C)(=O)=O)n2)c1,68.2%,97.1%,102%,106%,87%,112%,94.2%,,102%,103%,65.8%,122%,95%,103%,36%,92.6%,80.8%,87.6%
COc1cc(OC)c(S(N)(=O)=O)cc1C(=O)/C=C/c1ccc(C)cc1,5.66% (active),18.5%,31.7%,13.4%,53.1%,37.6%,25.3%,,21.3%,37%,2.31% (active),21.2%,8.41% (active),6.29% (active),12.2%,11.4%,8.59% (active),-1.47% (active)
COc1ccc(/C=C/C(=O)c2cccc(NC(=O)CSc3nc4ccccc4c(=O)n3-c3ccccc3)c2)cc1OC,73%,67.9%,102%,111%,98.8%,120%,105%,,100%,105%,88.2%,115%,101%,94.1%,69.2%,86.2%,111%,95.9%
O=C(CSc1nc2ccccc2c(=O)n1-c1ccccc1)Nc1cccc(C(=O)/C=C/c2ccccc2)c1,77.5%,6.02% (active),84%,96.6%,94%,103%,95.4%,,92.5%,96.8%,76.8%,112%,93.2%,90%,19%,-13.7% (active),113%,87.5%
O=S(=O)(NC1c2ccccc2C[C@H]1O)c1ccc(Cl)cc1Cl (stereo partly drawn),87.2%,107%,98.4%,102%,97.4%,97.3%,99.2%,,93.7%,99.5%,93.7%,126%,94.1%,102%,95.5%,98.1%,97%,96.3%
COc1ccc2[nH]cc(/C=N/Nc3nc4ccccc4s3)c2c1,45.5%,47.2%,67.1%,73.2%,67.2%,65.7%,29.8%,,60.6%,66%,2.18% (active),58.7%,66.2%,74.7%,22.5%,46.8%,41%,13.6%
CN1CCN(Cc2ccc(NC(=O)c3cncc(C#Cc4cnn5cccnc45)c3)cc2C(F)(F)F)CC1,-16.3% (active),6.03% (active),13.5%,26%,27.9%,28.3%,5.44% (active),,27.2%,26.5%,54.2%,47.1%,3.16% (active),0.2% (active),-2.5% (active),4.34% (active),12.7%,2.87% (active)
COc1cc(-c2nc3sccn3c2-c2ccnc(S(C)(=O)=O)n2)ccc1F,86.3%,91.9%,98.3%,98.3%,98.2%,113%,98.1%,,101%,95.7%,97.9%,92.2%,91.5%,99%,84.1%,103%,100%,102%
Cc1ccc(S(=O)(=O)NCCNc2nc(Nc3ccc(N4CCN(C)CC4)cc3)nc3ccsc23)cc1,18.1%,84.2%,104%,113%,95.1%,129%,108%,,89%,100%,102%,114%,109%,103%,87.4%,69.7%,104%,100%
Cc1cc(C)c(N2C(=O)CC(Nc3ccc(Cl)cc3Cl)C2=O)c(C)c1 (stereo not drawn),97.5%,99.9%,101%,100%,102%,108%,104%,,95.8%,107%,93.7%,112%,102%,102%,91%,104%,118%,105%
Nc1nc(-c2cccc([N+](=O)[O-])c2)c(N=Nc2ccc([N+](=O)[O-])cc2Cl)s1,5.91% (active),-6.23% (active),7.59% (active),21%,16.3%,-11% (active),30.6%,,-4.26% (active),6.4% (active),4.47% (active),-24.9% (active),6.11% (active),13%,2.17% (active),0.397% (active),12.9%,2.86% (active)
